# Experimental data published in PubChem BioAssay (NCATS).
# Several values for one entry are separate records, joined by “and”; a condition that tells them apart may be missing. Identical values can stand only once. Results filed as inconclusive are left out. Entries that show only a call come without a potency. Activity calls are given as the source filed them. Unless noted, calls come from the whole dose curve; as a rule, active = well fitted curve in the direction sought with a large enough effect; inconclusive = small, poorly fitted or top-dose-only effect, or another doubt; inactive = no such curve, though single readings can be large; an effect the other way counts as inactive or inconclusive.
# What was measured:
# [1] = molecular target: Alpha-galactosidase A (Homo sapiens) (UniProt P06280); test: Counterscreen for Glucocerebrosidase Inhibitors: qHTS Assay for Human alpha-Galactosidase at pH 4.5 (AID 992)
# Procedure, shortened: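 Enzyme at 2 nM final was combined with compound (0.7 nM to 77 uM) and 80 uM 4-methylumbelliferyl alpha-D-galactopyranoside in 50 mM citric acid, 0.005% Tween-20, pH 4.5. After 20 min at room temperature, fluorescence was read (Ex 365/Em 440 nm); AC50 came from Hill fits.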
# [2] = molecular target: alpha-glucosidase (Oryza sativa, rice) (UniProt Q653V4); test: Counterscreen for Glucocerebrosidase Inhibitors: qHTS Assay for Rice alpha-Glucosidase at pH 5.0 (AID 997)
# Procedure, shortened: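 Rice alpha-glucosidase (4 nM final) with 400 uM 4-methylumbelliferyl-alpha-D-glucopyranoside in citrate buffer pH 5.0, 20 min at room temperature, stopped at pH 10; fluorescence 365/440 nm, compounds 0.7 nM–77 uM, AC50 from Hill fits.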
# [3] = Validation of Assay for Modulators of Lamin A Splicing (AID 1459; active = well fitted curve in the direction sought with a large enough effect in the signal ratio; the % refers to the signal ratio;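 note: cells exposed to compound for two days before reading; ratio rise marks activators and ratio drop marks inhibitors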)
# Procedure, shortened: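 S3 HeLa stably expressing lamin A-EGFP splicing minigene and DsRed2, 600 cells/well in Opti-MEM with 2% FBS, treated 48 h at 37C; laser-scanning cytometry gives GFP/RFP total intensity ratio; ancitabine positive control, 0.5% DMSO vehicle.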
# [4] = molecular target: DNA repair nuclease/redox regulator APEX1 (Homo sapiens) (UniProt P27695); test: qHTS Validation Assay for Inhibitors of the Human Apurinic/apyrimidinic Endonuclease 1 (APE1) (AID 1705;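 note: TAMRA fluorescence gain over two minutes as APE1 cuts a quenched THF abasic duplex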)
# Procedure, shortened: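 Fluorogenic double-stranded THF abasic-site substrate (5'-TAMRA/3'-BHQ-2), 50 nM final. Enzyme preincubated with compound 15 min at room temperature, then substrate added. Kinetic fluorescence (ex 525/em 598 nm) read three times at 60 s intervals; activity taken as third-minus-first read difference.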
# [5] = Counterscreen for APE1 Inhibitors: Fluorescent Dye Displacement Validation Assay (AID 1707)
# Procedure, shortened: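 Thiazole Orange displacement from dsDNA: 250 nM ThO with 50 nM TAMRA-labelled abasic-site (tetrahydrofuran) duplex in 50 mM Tris-HCl pH7.5, 50mM NaCl, 2 mM MgCl2, 0.01% Tween-20. Loss of endpoint fluorescence (ex 480 nm, em 540 nm) flags DNA binders.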
# [6] = molecular target: Endonuclease 4 (Escherichia coli (strain K12)) (UniProt P0A6C1); test: Counterscreen for APE1 Inhibitors: qHTS Validation Assay for Inhibitors of Endonuclease IV (AID 1708)
# Procedure, shortened: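 Cleavage of a quenched abasic-site DNA duplex (50 nM, 5'-TAMRA, 3'-BHQ-2) by 2 nM enzyme is followed as fluorescence increase. Compounds are preincubated with enzyme 15 min at room temperature before substrate addition.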
# [7] = qHTS for differential inhibitors of proliferation of Plasmodium falciparum line GB4 (AID 1816); settings: Potency: Plasmodium falciparum GB4 proliferation inhibition;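 note: parasite growth measured after 72 h incubation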
# [8] = Cell Viability - LYMP2-026 (AID 989); note: nearly all actives have a fitted effect of over 50% in size
# Procedure, shortened: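 Concentration-dependent loss of intracellular ATP in human lymphoblastoid cells after 24 hr at 37 C, quantified by luciferase luminescence. AC50 derived from standard Hill equation.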
# [9] = qHTS Assay for Lipid Storage Modulators (AID 1519; calls by dose curve); settings: Drosophila S3 cells, BODIPY lipid droplet/cell ratio, laser cytometry, cells loaded with oleic acid
# Procedure, shortened: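 Cells seeded at 5,000 per well were treated with compounds over a concentration series and loaded with oleic acid (400 uM, as added). Lipid droplet fluorescence (488 nm excitation, 500-530 nm channel) was read by laser-scanning cytometry and normalized to 20 uM Triacsin C.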
# [10] = qHTS for differential inhibitors of proliferation of Plasmodium falciparum line 7G8 (AID 1815);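 note: parasite growth measured after three days of incubation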; note: potency is the fitted concentration of half-maximal effect
# [11] = Cell Viability - LYMP2-008 (AID 980); note: nearly all actives have a fitted effect of over 60% in size
# Procedure, shortened: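 Acute cytotoxicity is scored as concentration-dependent loss of cellular ATP in a human lymphoblastoid line after 24 hr treatment at 37 C. ATP is quantified by luciferase luminescence.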
# [12] = Cell Viability - LYMP2-010 (AID 981);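 note: cells exposed to compound for 24 hours at 37 °C; nearly all actives have a fitted effect of over 55% in size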
# Procedure, shortened: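 Acute toxicity is scored as a concentration-dependent loss of cellular ATP in human lymphoblastoid cells after 24 hr compound exposure in complete medium. Tetraoctylammonium bromide is the positive control.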
# [13] = Cell Viability - LYMP2-012 (AID 982);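 note: cellular ATP by luciferase luminescence where a drop means cytotoxicity; cells exposed to compound for one day before reading; nearly all actives have a fitted effect of over 55% in size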
# [14] = Cell Viability - LYMP2-014 (AID 983); note: nearly all actives have a fitted effect of over 50% in size
# Procedure, shortened: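 Decrease in intracellular ATP after 24 hr treatment at 37 C, measured by luciferase luminescence, indicated cytotoxicity. Concentration-response data were fitted with the standard Hill equation to give AC50.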
# [15] = Cell Viability - LYMP2-016 (AID 984);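 note: cells exposed to compound for 24 hours at 37 °C; nearly all actives have a fitted effect of over 55% in size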
# Procedure, shortened: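 Human lymphoblastoid LYMP2-016 cells, 2500 per well, treated with compounds for 24 h at 37 C. Viability read as intracellular ATP by CellTiter-Glo luminescence after 30 min at room temperature; AC50 from Hill fits of concentration-response.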
# [16] = Cell Viability - LYMP2-020 (AID 986); note: nearly all actives have a fitted effect of over 55% in size
# Procedure, shortened: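 Acute cytotoxicity in a human lymphoblastoid line is scored as a concentration-dependent fall in cellular ATP after 24 hr at 37 C in complete medium. The positive control is tetraoctylammonium bromide, and potency is given as Hill-fit AC50.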
# [17] = Cell Viability - LYMP2-022 (AID 987); note: nearly all actives have a fitted effect of over 55% in size
# Procedure, shortened: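 Acute toxicity in a human lymphoblastoid line is scored as decreased intracellular ATP after 24 hr compound treatment at 37 C. ATP is measured by CellTiter-Glo luminescence; curves are fitted with the Hill equation to give AC50.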
# [18] = Cell Viability - LYMP2-024 (AID 988);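 note: cells exposed to compound for 24 hr at 37 °C; nearly all actives have a fitted effect of over 60% in size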
# Procedure, shortened: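 Acute toxicity is measured as concentration-dependent loss of intracellular ATP in a human lymphoblastoid line treated 24 hours at 37 C. Luciferase luminescence quantifies ATP; AC50 values come from standard Hill-equation modelling.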
# [19] = Cell Viability - LYMP1-002 - Assay at 24 hr (AID 993)
# Procedure, shortened: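 qHTS, LYMP1-002 lymphoblastoid, 24 h cpd, 37 C, CellTiter-Glo ATP luminescence; AC50 via Hill eq.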
# [20] = Cell Viability - LYMP1-002 - Assay at 40 hr (AID 994); note: nearly all actives have a fitted effect of over 60% in size
# Procedure, shortened: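 Viability in the human lymphoblastoid line was measured as intracellular ATP via CellTiter-Glo after 40 hr compound exposure. Tetraoctylammonium bromide served as positive control.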
# [21] = measured here: cell count channel max response
# [22] = measured here: lipid channel max response
# Alpha-galactosidase A (Homo sapiens), sequence (P06280 whole entry, looked up): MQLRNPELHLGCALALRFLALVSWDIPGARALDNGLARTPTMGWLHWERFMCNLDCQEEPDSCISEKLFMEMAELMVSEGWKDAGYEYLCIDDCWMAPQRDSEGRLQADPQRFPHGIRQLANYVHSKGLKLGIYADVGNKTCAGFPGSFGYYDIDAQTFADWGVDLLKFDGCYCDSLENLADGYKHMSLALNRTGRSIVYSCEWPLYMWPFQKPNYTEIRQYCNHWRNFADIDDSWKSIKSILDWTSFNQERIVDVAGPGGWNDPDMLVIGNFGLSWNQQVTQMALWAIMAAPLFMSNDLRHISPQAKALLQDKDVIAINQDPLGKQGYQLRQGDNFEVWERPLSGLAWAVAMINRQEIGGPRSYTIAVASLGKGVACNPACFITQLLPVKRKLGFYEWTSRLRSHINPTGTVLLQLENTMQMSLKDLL
# DNA repair nuclease/redox regulator APEX1 (Homo sapiens), sequence (P27695 whole entry, looked up): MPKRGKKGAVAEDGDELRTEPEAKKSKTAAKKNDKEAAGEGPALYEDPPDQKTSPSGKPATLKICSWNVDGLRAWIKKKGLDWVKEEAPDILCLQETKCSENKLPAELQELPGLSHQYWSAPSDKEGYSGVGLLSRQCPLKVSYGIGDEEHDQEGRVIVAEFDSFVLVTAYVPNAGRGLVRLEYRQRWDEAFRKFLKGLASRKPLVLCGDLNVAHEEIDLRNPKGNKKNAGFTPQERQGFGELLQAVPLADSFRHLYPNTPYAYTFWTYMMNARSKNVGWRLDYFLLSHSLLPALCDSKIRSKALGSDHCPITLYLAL
compound,measurement,setting,value
CC1=C(CC(=O)O)c2cc(F)ccc2/C1=C\c1ccc(S(C)(=O)=O)cc1,outcome,[1],inactive
same,outcome,[2],inactive
same,outcome,[3],inactive
same,Potency,[4],inactive
same,Potency,[5],inactive
same,Potency,[6],inactive
same,Potency,[7],inactive
COC(=O)C1=C(C)NC(C)=C(C(=O)OC)C1c1ccccc1[N+](=O)[O-],Potency,[8],inactive
same,outcome,[1],inactive
same,outcome,[2],inactive
same,outcome,[3],inactive
same,Potency,[4],inactive
same,Potency,[5],inactive
same,Potency,[6],inactive
C[C@H](N)[C@H](O)c1cccc(O)c1,"activity change, negative = inhibition",[9]; at 25.7 µM (top of the series),-0.37% (inactive)
same,max response,[9]; [21],15.1%
same,max response,[9]; [22],15%
C#CCN(C)Cc1ccccc1,outcome,[1],inactive
same,outcome,[2],inactive
same,"activity change, negative = inhibition",[9]; at 25.7 µM (top of the series),-2.03% (inactive)
same,max response,[9]; [21],-10.9%
same,max response,[9]; [22],-13.8%
same,Potency,[4],inactive
same,Potency,[5],inactive
same,Potency,[6],inactive
same,Potency,[10],inactive
same,Potency,[7],inactive
C[C@H]1O[C@@H](n2cc(F)c(=O)[nH]c2=O)[C@H](O)[C@@H]1O,"activity change, negative = inhibition",[9]; at 57.5 µM (top of the series),-0.32% (inactive)
same,max response,[9]; [21],40.7%
same,max response,[9]; [22],39.7%
same,Potency,[4],inactive
same,Potency,[5],inactive
same,Potency,[6],inactive
same,Potency,[10],inactive
same,Potency,[7],inactive
Cn1cc[nH]c1=S,"activity change, negative = inhibition",[9]; at 25.7 µM (top of the series),-0.635% (inactive)
same,"activity change, negative = inhibition",[9]; at 57.5 µM (top of the series),4.03% (inactive)
same,max response,[9]; [21],-10.4% and 8.98%
same,max response,[9]; [22],-9.93% and 13%
Nc1cc(=O)[nH]c(N)n1,outcome,[1],inactive
same,outcome,[2],inactive
same,"activity change, negative = inhibition",[9]; at 57.5 µM (top of the series),1.9% (inactive)
same,max response,[9]; [21],-3.41%
same,max response,[9]; [22],-1.88%
same,Potency,[4],inactive
same,Potency,[5],inactive
same,Potency,[6],inactive
same,Potency,[10],inactive
same,Potency,[7],inactive
CN(C)CC[C@@H](c1ccc(Cl)cc1)c1ccccn1,"activity change, negative = inhibition",[9]; at 57.5 µM (top of the series),-0.0513% (inactive)
same,max response,[9]; [21],35.1%
same,max response,[9]; [22],34.2%
same,Potency,[4],inactive
same,Potency,[5],inactive
same,Potency,[6],inactive
same,Potency,[10],2510 nM (active)
CCCCN(CCCC)CCCOC(=O)c1ccc(N)cc1,"activity change, negative = inhibition",[9]; at 25.7 µM (top of the series),-3.3% (inactive)
same,"activity change, negative = inhibition",[9]; at 57.5 µM (top of the series),6.89% (inactive)
same,max response,[9]; [21],-6.51% and -0.907%
same,max response,[9]; [22],-7.52% and 11.8%
c1ccc(CN(CC2=NCCN2)c2ccccc2)cc1,"activity change, negative = inhibition",[9]; at 25.7 µM (top of the series),-2.49% (inactive)
same,"activity change, negative = inhibition",[9]; at 57.5 µM (top of the series),-1.31% (inactive)
same,max response,[9]; [21],2.23% and 6.19%
same,max response,[9]; [22],-3.05% and 6.55%
Cc1cc(CC(=O)O)n(C)c1C(=O)c1ccc(Cl)cc1,Potency,[11],inactive
same,Potency,[12],inactive
same,outcome,[13],inactive
same,outcome,[14],inactive
same,Potency,[15],inactive
same,Potency,[16],inactive
same,Potency,[17],inactive
same,outcome,[18],inactive
same,Potency,[8],inactive
same,Potency,[19],inactive
same,Potency,[20],inactive
same,"activity change, negative = inhibition",[9]; at 25.7 µM (top of the series),-0.167% (inactive)
same,"activity change, negative = inhibition",[9]; at 57.5 µM (top of the series),7.69% (inactive)
same,max response,[9]; [21],-0.357% and 17.9%
same,max response,[9]; [22],0.164% and 28.7%
